Structures are written as SMILES. About 1,400 (61%) of roughly 2,300 compounds were called active. Another 7% or so got no clear call; they are omitted. The rule behind the calls is not given here. So high a share suggests a set chosen from earlier hits. The list is a sample of the results. Entries with a potency or affinity are not part of this list.

Sequence of FAD-linked sulfhydryl oxidase ALR (Homo sapiens) (P55789 whole entry, looked up): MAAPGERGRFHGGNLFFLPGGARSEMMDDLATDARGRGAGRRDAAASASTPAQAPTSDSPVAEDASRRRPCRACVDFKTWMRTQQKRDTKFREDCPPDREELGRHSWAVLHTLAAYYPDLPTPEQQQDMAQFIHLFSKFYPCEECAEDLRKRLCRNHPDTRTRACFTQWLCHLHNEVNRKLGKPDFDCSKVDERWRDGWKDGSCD

This assay concerns the target FAD-linked sulfhydryl oxidase ALR (Homo sapiens) (UniProt P55789). The assay is described as follows: ALR-catalysed DTT oxidation blockers – biochemical, H2O2 detection, luminescence, cherry-pick, dose response (AID 493248). To be noted: purified ALR, H2O2 HRP-luminol luminescence; at 10 µM (top of the series).
Regarding `COc1ccc(C=O)cc1CSc1ccccn1`, the activity change, negative = inhibition was -11.6%.

As to `COc1c(OC)c(O)c2c(=O)cc(-c3c(O)cccc3O)oc2c1OC`, the activity change, negative = inhibition came out at 162%.

With `Cc1nc(-c2ccc([N+](=O)[O-])cc2)c(-c2ccccc2)o1`, the activity change, negative = inhibition came out at 29.9%.

As for `O=C(CC1C(=O)Nc2ccccc2N1CC(=O)N1CCCC1)Nc1ccc(Br)cc1` (stereo unspecified), the activity change, negative = inhibition is -30%.

For the compound `CCN(CC)c1ccc2oc(=O)c(C)nc2c1`, the activity change, negative = inhibition came out at 88.3%.

In the case of `O=C(c1cc(C(=O)c2ccco2)cc(C(=O)c2ccco2)c1)c1ccco1`, the activity change, negative = inhibition is -7.08%.

In the case of `O=C(CCNc1cccc(Cl)c1)c1ccco1`, the activity change, negative = inhibition is -4.82%.

Consider `COc1cc(NCCC(=O)c2cccs2)c(OC)cc1Cl`, for which the activity change, negative = inhibition is -89.7%.

`c1ccc2c3c([nH]c2c1)-c1[nH]ncc1CC3`: the activity change, negative = inhibition was -82.4%.

Turning to `NC(=O)NC1CCCc2c1[nH]c1ccc(Cl)cc21` (stereo unspecified), the activity change, negative = inhibition is -12.4%.

For the compound `COc1ccc(-c2csc(NC(=O)[C@H](C)N3C(=O)C4CC=CCC4C3=O)n2)cc1OC` (stereo partly specified), the activity change, negative = inhibition was -58.5%.

Consider `COc1cc(/C=C2\SC(=Nc3ccccc3OC)NC2=O)ccc1O`, for which the activity change, negative = inhibition is -53.3%.

For `O=C(c1cccc(Cl)c1)C1CCCN(Cc2ccc(N3CCNC3=O)cc2)C1` (stereo unspecified), the activity change, negative = inhibition was -1.51%.

For `CCC(=O)N1CCN=C1SCc1cccc(F)c1`, the activity change, negative = inhibition was -25.9%.

Turning to `O=C(CN1C(=O)CSC1=O)N1CCCC(Nc2ccc(F)cc2)C1` (stereo unspecified), the activity change, negative = inhibition is -78.4%.

`Cc1nc(N2CCN(C)CC2)c2cc(-c3ccccc3)sc2n1`: the activity change, negative = inhibition is -4.2%.

On to `COc1cc(C(=O)O)c2c(c1C)OC(=O)c1c(C)cc(O)c(C=O)c1O2`, for which the activity change, negative = inhibition was -39.1%.

On to `CNC(=O)c1csc(-c2ccc(C)cc2)n1`, for which the activity change, negative = inhibition came to 146%.

In the case of `CCNc1nc(NCC)nc(N(C)N)n1`, the activity change, negative = inhibition was -22.3%.

As for `Cc1cccc(NCc2ccc(N(C)C)cc2)n1`, the activity change, negative = inhibition is -5.45%.

Regarding `COc1ccc(O)c(CNc2ccccc2F)c1`, the activity change, negative = inhibition is -6.08%.

Regarding `CC(C)n1c(NCc2cccs2)nc2ccccc21`, the activity change, negative = inhibition is -4.15%.

With `CC(=O)Nc1ccc(-c2csc(NNC(=O)c3ccccc3)n2)cc1`, the activity change, negative = inhibition worked out at 7.25%.

In the case of `CC(=O)Nc1ccc(NCc2ccc(C)s2)cc1`, the activity change, negative = inhibition was -11.5%.

Consider `O=C(CN1C(=O)S/C(=C\C=C\c2ccccc2)C1=O)Nc1ccccc1C(=O)O`, for which the activity change, negative = inhibition is -58%.

With `COc1cc(C(=O)N/N=C/c2cccc(Oc3ccccc3)c2)ccc1O`, the activity change, negative = inhibition was -2.05%.

As for `CCN(CC)S(=O)(=O)c1ccc(C(=O)Nc2nnc(CSC)o2)cc1`, the activity change, negative = inhibition is -25.7%.

In the case of `Cc1[nH]n(C(N)=S)c(=O)c1N=Nc1cccc([N+](=O)[O-])c1C`, the activity change, negative = inhibition was -50.5%.

Turning to `Cc1cc(C(=O)Nc2nc3c(s2)CCCC3)no1`, the activity change, negative = inhibition is -50.2%.

Consider `Cc1cc(C(=O)Nc2sc3c(c2C#N)CCCC3)no1`, for which the activity change, negative = inhibition is -53.9%.

Take `O=C(NCc1n[nH]c(=S)n1-c1ccc(Cl)c(Cl)c1)c1ccc(S(=O)(=O)N2CCCCC2)cc1`: the activity change, negative = inhibition was determined as 15%.

Take `COc1ccc(C(=O)c2ccc(N(C)C)cc2)c(OC)c1`: the activity change, negative = inhibition was -4.89%.

In the case of `CC(C)C(=O)n1nc(-c2cccnc2)nc1NCc1cccs1`, the activity change, negative = inhibition was -25.7%.

As for `C(=C\c1nc2ccccc2[nH]1)/c1ccccc1`, the activity change, negative = inhibition was -1.44%.

Turning to `O=c1[nH]ccc2c(O)cccc12`, the activity change, negative = inhibition is -103%.

For the compound `Nc1ccc2nc[nH]c2c1`, the activity change, negative = inhibition was -12.8%.

Turning to `CC(C)Cc1nc2ccc(N)cc2[nH]1`, the activity change, negative = inhibition is -1.73%.

With `Nc1ccc(-c2nc3ccc([N+](=O)[O-])cc3[nH]2)cc1`, the activity change, negative = inhibition was 31%.

As for `COc1ccc(N=C2C(=O)N3CCCc4cccc2c43)cc1`, the activity change, negative = inhibition is -15.6%.

In the case of `O=C(NCc1ccccc1Cl)C1CCCN(S(=O)(=O)c2cnc[nH]2)C1` (stereo unspecified), the activity change, negative = inhibition was 20%.

For the compound `Cc1ccc(S(=O)(=O)N2CCCC(C(=O)O)C2)s1` (stereo unspecified), the activity change, negative = inhibition came out at 5.85%.

On to `O=C(NCCc1ccccc1)C1CCCN(S(=O)(=O)c2cnc[nH]2)C1` (stereo unspecified), for which the activity change, negative = inhibition is 6.71%.

For the compound `COc1cc(NC(=O)C2CCCN(S(=O)(=O)c3cnc[nH]3)C2)cc(OC)c1` (stereo unspecified), the activity change, negative = inhibition is -31%.

Regarding `N#Cc1c(N)c(C(=O)c2ccccc2)n2c1CCC2`, the activity change, negative = inhibition was -45.9%.

In the case of `N#Cc1c2n(c3c(=O)n(Cc4ccccc4)cnc13)CCCC2`, the activity change, negative = inhibition was determined as 18%.

`COc1ccc(C(=O)NCCNc2nc3ccc(C)cc3cc2C#N)cc1OC`: the activity change, negative = inhibition amounted to 3.56%.

For `O=C(/C(=N/N=C/c1ccc(O)c(O)c1O)c1ccccc1)c1ccccc1`, the activity change, negative = inhibition was -31.1%.

On to `CN(C)c1ccc(/C=N/Nc2cccc(C(=O)O)c2)cc1`, for which the activity change, negative = inhibition was -23.9%.

Regarding `CCC(C)(C)n1nnnc1CN1CCc2ccccc21`, the activity change, negative = inhibition turned out to be 23.2%.

On to `CC1CCN(CC(=O)N2c3ccccc3CCc3ccccc32)CC1`, for which the activity change, negative = inhibition is 2.93%.

In the case of `COc1ccc(NC(=O)CC2Nc3cccc4cccc(c34)NC2=O)cc1` (stereo unspecified), the activity change, negative = inhibition is -74.6%.

For `CN(C)c1ccc(NC(=O)CC2NCCNC2=O)cc1` (stereo unspecified), the activity change, negative = inhibition is -99.5%.

Turning to `CC(C)Cn1c(N)c(C=O)c(=O)n(C)c1=O`, the activity change, negative = inhibition is -3.74%.

Regarding `CN(Cc1ccco1)C(=O)C(Cc1ccccc1)NS(=O)(=O)c1ccc2c(c1)CCC(=O)N2` (stereo unspecified), the activity change, negative = inhibition is -12%.

For `CSc1ccc(/C=C2\C(=N)N3N=C(CC(=O)N4CCCCC4)SC3=NC2=O)cc1`, the activity change, negative = inhibition is -54.4%.

For `N=C1/C(=C\c2ccc(Br)o2)C(=O)N=C2SC(CC(=O)N3CCCCC3)=NN12`, the activity change, negative = inhibition is -18.4%.

Regarding `CCc1ccc(CCC(=O)Nc2ccc(Cl)cc2)o1`, the activity change, negative = inhibition is -22.5%.

As to `CC(C)C(=O)NN(C(=O)C(C)C)c1nc2ccccc2s1`, the activity change, negative = inhibition was -76%.

In the case of `Cc1nc(-c2ccccc2)sc1-c1n[nH]c(=S)n1C`, the activity change, negative = inhibition is -47.5%.

Take `Cn1c(-c2sccc2OCc2ccccc2)n[nH]c1=S`: the activity change, negative = inhibition was -40.7%.

In the case of `COc1cc(CNc2cc(C)ccc2C)cc(OC)c1OC`, the activity change, negative = inhibition is -55.5%.

These data come from PubChem BioAssay AID493248 (Broad Institute, 2011).
